Experimental findings from PubChem BioAssay (NCI) are described below.

SMILES strings stand for the structures. This is part of a sample that, as a whole, favours compounds with a hit. Of some 83,000 tested, about 20% had one in any assay.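 Step 1: grow cells in 96-well plates. Step 2: add test compound at a single concentration. Step 3: incubate 48 h. Step 4: record percent growth.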 Unmarked numbers belong to inactive results. Active and inactive are the calls of the source. Rule for the calls: active = growth percent below 10; inactive = the rest.

Assay in all cases: NCI-60 one-dose screen, 48 h (100 = growth as untreated, 0 = no growth, -100 = all killed)
What all share (settings): 10 µM unless noted

For test [1], the system named is HCT-15 colon.
The subject of test [2] is HT29 colon.
Test [3] has as its system SNB-75 CNS.
In test [4] the test system is SNB-19 CNS.
In test [5] the test system is U251 CNS.
Test [6] relates to PC-3 prostate.
The test system of test [7] is SK-MEL-5 melanoma.
For test [8], the system named is UACC-62 melanoma.
The subject of test [9] is LOX IMVI melanoma.
Test [10] relates to SK-MEL-28 melanoma.

For `Cc1[nH]c(C(=O)Nc2ccc(C(=O)N3CCNCC3)cc2OC(C)C)c(Cl)c1Cl`, the growth in test [1] is 49.7%; in [2] it was 9.76% (active); in [3] it was 77.5%; in test [4], 77.5%; in [5] it was 35.8%; in [6], 71.5%. Also, the growth in [7] was 93.4%; in test [8], 102%; in test [9] it was -16% (active); in test [10], 105%.
Turning to `Cc1ccc(/C=N\NC(=O)c2[nH]c3ccc(F)cc3c2-c2ccccc2)cc1`, the growth in test [1] is 24.1%; in [2], 2.07% (active); in test [3], 13.7%; in test [4] it was 45.9%; in test [5], 12.4%; in test [6], 15%. Besides, the growth in [7] is -17.1% (active); in test [8] it was 44.9%; in test [9], 26.5%; in test [10] it was 71.5%.
Consider `Cc1nn(-c2ccccc2)c2c1N=c1s/c(=C\c3ccc(C(F)(F)F)cc3)c(=O)n1CN2`, for which the growth is 70.1% in [1]; 77.6% in test [2]; 78% in [3]; 84.4% in test [4]; 73.6% in [5]; 37.2% in test [6]. The growth in test [7] was 31.1%; in test [8], 59.2%; in [9], 56.7%; in test [10] it was 87.2%.
For the molecule `COc1c(B(O)O)cc(C)cc1-c1nc2ccc3[nH]ncc3c2c2c1CCCC2`, the growth in test [1] is 21.6%; in test [2] it was 38.6%; in test [3], -34.4% (active); in test [4] it was 74%; in test [5], 60.6%; in test [6] it was 61.9%. For the same molecule, the growth is 80.4% in test [7], 69.5% in test [8], 30.7% in test [9] and 93.8% in test [10].
On to `NC(=O)Nc1ccc2ncnc(Nc3ccc(Cl)cc3)c2c1`, for which the growth in [1] was 93.1%; in test [2] it was 91.6%; in [3] it was 95%; in test [4] it was 78.6%; in test [5], 95.7%; in test [6] it was 79%. In addition, the growth in test [7] is 89.2%; in [8], 87.9%; in test [9] it was 95.5%; in test [10] it was 106%.
With `CCOC(=O)c1cn2ncnc(Oc3ccc(NC(=O)NCCN4CCOCC4)c(Cl)c3)c2c1C`, the growth in [1] was 96.3%; in test [2] it was 104%; in test [3] it was 76.8%; in test [4], 95.1%; in test [5] it was 98.4%; in test [6] it was 91.2%. Besides, the growth in [7] is 98.5%; in [8], 97.6%; in test [9] it was 99.7%; in [10], 97.1%.
As for `NCCCNc1nc2ccccc2c2c(=O)c3cccc(F)c3sc12`, the growth in [1] was 9.25% (active); in test [2], -14.1% (active); in test [3], 42.7%; in test [4], 44%; in test [5] it was 28.5%; in [6], 48.5%. Besides, the growth in [7] is 72.9%; in [8], 75.9%; in test [9] it was -96.8% (active); in [10] it was 85.1%.
Consider `Cc1cc2nc3cc(C)c(N)cc3[n+](-c3ccccc3)c2cc1N`, for which the growth in test [1] was 111%; in test [2], 85.3%; in [3], 52.1%; in test [4], 23.3%; in [5] it was 19.4%; in [6], 42.5%. Also, the growth in [7] is 20.7%; in test [8], 53.1%; in [9], 67%; in [10], 80.7%.
For the molecule `Cc1ccccc1C(=O)NN`, the growth is 106% in test [1]; 98.9% in test [2]; 91.1% in test [3]; 105% in [4]; 104% in [5]; 92.8% in test [6]. Besides, the growth is 119% in test [7], 101% in test [8], 109% in test [9] and 115% in test [10].
For the molecule `N#C/C(=C\c1ccc(F)cc1)n1nc2cccc(F)c2n1`, the growth in test [1] was 30.6%; in test [2], 25.6%; in test [3] it was 0.195% (active); in test [4], 63.6%; in test [5], 28.1%; in [6], 53.7%. For the same molecule, the growth in test [7] is 73%; in [8], 45.7%; in test [9] it was 20.6%; in [10], 53.2%.
On to `COc1ccc2nc(NC(=O)c3cccnc3Nc3ccc(S(N)(=O)=O)cc3)sc2c1`, for which the growth is 94.2% in test [1]; 106% in test [2]; 74.6% in test [3]; 99.4% in test [4]; 97.4% in test [5]; 71.6% in [6]. Moreover, the growth was 89.4% in [7], 82.5% in test [8], 100% in test [9] and 116% in test [10].
As for `CCOC(=O)Cn1c(C)c(/C=N/NC(=O)c2cc3c(ccc4ccccc43)o2)c2ccccc21`, the growth was 11% in [1]; 3.63% (active) in test [2]; 2.97% (active) in test [3]; 18% in [4]; 15.9% in [5]; 10.5% in test [6]. The growth in test [7] was 7.35% (active); in test [8], 35.4%; in [9] it was 24.9%; in test [10], 45.2%.
In the case of `CC(C)n1cnc2c(Nc3cccc(Cl)c3)nc(N[C@H]3CCCC[C@@H]3N)nc21`, the growth was 58.1% in [1]; 11.3% in [2]; 32.8% in [3]; 59.7% in test [4]; 57.3% in test [5]; 54.3% in test [6]. For the same molecule, the growth in test [7] is 53.3%; in [8] it was 68.3%; in test [9] it was 45.2%; in test [10], 61.7%.
